Each structure is given as a SMILES string. Inconclusive results are not listed. Unmarked numbers belong to inactive results. Active and inactive are the calls of the source. Calls follow the shape of the dose curve; as a rule, active = well fitted curve in the direction sought with a large enough effect; inconclusive = small, poorly fitted or top-dose-only effect, or another doubt; inactive = no such curve, though single readings can be large; an effect the other way counts as inactive or inconclusive.

Assay [1] has as its target Rap guanine nucleotide exchange factor 3 (Homo sapiens) (UniProt O95398). Kind of assay: Confirmatory qHTS for antagonist of cAMP-regulated guanine nucleotide exchange factor 3 (EPAC1) (AID 1645880). Also: nearly all actives have a fitted effect of over 55% in size. Also: potency is read from the fitted curve at half-maximal effect. The method, boiled down:
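Released BODIPY-GDP fluoresces less than Rap1-bound BODIPY-GDP; the signal is followed at 480/540 nm at 5-min intervals over 30 min, after 5 min at room temperature. Reactions contain 100 nM EPAC1, 250 nM RAP1B-BODIPY-GDP and 50 uM GDP; results are normalized to ATA and DMSO.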
Background: In qHTS, concentration-response curves come from the screen itself.

Assay [2] has the same target. Kind of assay: Confirmatory qHTS for agonist of cAMP-regulated guanine nucleotide exchange factor 3 (EPAC1) (AID 1645881). Also: nearly all actives have a fitted effect of over 75% in size. Also: potency is read from the fitted curve at half-maximal effect.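 As to activation: EPAC1 catalysed release of BODIPY-GDP from Rap1B seen as fluorescence loss; 100% = effect of cAMP agonist control.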
The target in assay [3] is Rap guanine nucleotide exchange factor 4 (Homo sapiens) (UniProt Q8WZA2). Briefly: Confirmatory qHTS for agonist of cAMP-regulated guanine nucleotide exchange factor 4 (EPAC2) (AID 1645884).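 Also: nucleotide exchange releases bodipy-GDP from Rap1 and this lowers its fluorescence; nearly all actives have a fitted effect of over 65% in size.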 Also: potency is read from the fitted curve at half-maximal effect. As to activation: % is scaled to controls: 0 for no effect and ±100 for the full control effect.
Sequence of Rap guanine nucleotide exchange factor 4 (Homo sapiens) (Q8WZA2 whole entry, looked up): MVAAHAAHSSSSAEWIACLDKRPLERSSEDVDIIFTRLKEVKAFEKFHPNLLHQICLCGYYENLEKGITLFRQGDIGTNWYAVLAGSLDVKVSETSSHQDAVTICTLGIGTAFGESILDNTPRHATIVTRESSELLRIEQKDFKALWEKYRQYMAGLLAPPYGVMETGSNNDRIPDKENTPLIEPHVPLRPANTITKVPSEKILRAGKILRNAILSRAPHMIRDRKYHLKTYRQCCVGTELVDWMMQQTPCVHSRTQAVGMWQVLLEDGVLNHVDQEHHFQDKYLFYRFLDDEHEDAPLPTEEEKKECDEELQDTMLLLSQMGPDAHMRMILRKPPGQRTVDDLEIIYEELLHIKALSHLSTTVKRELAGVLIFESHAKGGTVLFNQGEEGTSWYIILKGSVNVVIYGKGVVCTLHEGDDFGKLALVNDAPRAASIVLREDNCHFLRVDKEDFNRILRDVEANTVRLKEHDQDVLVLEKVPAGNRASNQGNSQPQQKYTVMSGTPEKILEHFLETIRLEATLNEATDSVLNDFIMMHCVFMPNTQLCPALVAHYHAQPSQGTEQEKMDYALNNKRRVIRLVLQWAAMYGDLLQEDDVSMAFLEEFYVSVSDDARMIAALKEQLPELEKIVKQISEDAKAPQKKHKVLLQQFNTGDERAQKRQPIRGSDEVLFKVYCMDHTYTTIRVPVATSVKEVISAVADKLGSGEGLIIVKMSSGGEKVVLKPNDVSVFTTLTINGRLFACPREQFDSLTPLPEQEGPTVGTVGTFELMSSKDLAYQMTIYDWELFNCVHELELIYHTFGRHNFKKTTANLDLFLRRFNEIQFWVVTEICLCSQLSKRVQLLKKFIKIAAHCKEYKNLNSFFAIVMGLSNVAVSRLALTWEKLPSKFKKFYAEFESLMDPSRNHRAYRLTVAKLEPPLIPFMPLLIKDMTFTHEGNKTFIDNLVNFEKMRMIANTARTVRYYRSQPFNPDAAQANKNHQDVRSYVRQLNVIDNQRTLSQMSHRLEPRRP
The target is the same in assay [4]. Kind of assay: Confirmatory qHTS for antagonist of cAMP-regulated guanine nucleotide exchange factor 4 (EPAC2) (AID 1645885). Also: % is scaled to controls: 0 for no effect and ±100 for the full control effect; nearly all actives have a fitted effect of over 25% in size.
Assay [5] addresses Rap guanine nucleotide exchange factor 3 (Homo sapiens) (UniProt O95398). Briefly: Counterscreen qHTS for antagonist of cAMP-regulated guanine nucleotide exchange factor 3 (EPAC1) (AID 1645888). Also: % of control where 0% means no effect. The method, boiled down:
(§1)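 Rap1B–BODIPY-GDP (250 nM) with 50 uM GDP; compounds pin-transferred to 9.74 nM–152 uM final (activator) or from 7.32 nM upwards (inhibitor). Fluorescence Ex/Em 480/540 nm read at 5 and 30 min, then after adding cAMP or buffer, at room temperature.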
In general terms: The purpose of a counterscreen is to sort out artefacts and off-target activity.

The target is the same in assay [6]. Kind of assay: Counterscreen qHTS for agonist of cAMP-regulated guanine nucleotide exchange factor 3 (EPAC1) (AID 1645889). Also: nearly all actives have a fitted effect of over 40% in size. Also: potency is read from the fitted curve at half-maximal effect. As to activation: % of control where 0% means no effect. The method, boiled down:
as §1

Sequence of Rap guanine nucleotide exchange factor 3 (Homo sapiens) (O95398 whole entry, looked up): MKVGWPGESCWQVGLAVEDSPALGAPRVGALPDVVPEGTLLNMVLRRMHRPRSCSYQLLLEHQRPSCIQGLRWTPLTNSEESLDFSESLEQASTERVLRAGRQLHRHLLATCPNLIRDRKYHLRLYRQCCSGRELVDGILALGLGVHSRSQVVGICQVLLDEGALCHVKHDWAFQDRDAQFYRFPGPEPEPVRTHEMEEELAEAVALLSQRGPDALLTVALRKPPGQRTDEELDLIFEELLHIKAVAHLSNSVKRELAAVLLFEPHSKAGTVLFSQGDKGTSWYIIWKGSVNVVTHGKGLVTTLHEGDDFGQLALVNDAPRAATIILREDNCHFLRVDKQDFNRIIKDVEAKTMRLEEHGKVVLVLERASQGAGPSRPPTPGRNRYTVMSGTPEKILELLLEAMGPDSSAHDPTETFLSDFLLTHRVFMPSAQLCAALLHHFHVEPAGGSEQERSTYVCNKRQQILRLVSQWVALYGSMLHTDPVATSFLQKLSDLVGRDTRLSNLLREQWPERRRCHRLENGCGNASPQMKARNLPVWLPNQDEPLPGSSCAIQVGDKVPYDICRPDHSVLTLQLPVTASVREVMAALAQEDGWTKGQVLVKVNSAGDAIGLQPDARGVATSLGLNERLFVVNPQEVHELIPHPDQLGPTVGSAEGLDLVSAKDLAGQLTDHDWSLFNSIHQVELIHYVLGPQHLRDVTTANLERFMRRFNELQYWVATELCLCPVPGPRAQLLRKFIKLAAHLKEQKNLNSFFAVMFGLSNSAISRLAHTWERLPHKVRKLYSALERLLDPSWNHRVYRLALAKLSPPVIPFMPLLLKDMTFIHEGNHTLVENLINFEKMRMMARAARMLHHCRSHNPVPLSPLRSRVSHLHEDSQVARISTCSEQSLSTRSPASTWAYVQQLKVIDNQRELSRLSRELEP

`N#Cc1c(/N=C/c2ccco2)sc2c1CCC2`: the Potency result in assay [1], in assay [2] and in assay [4] was “inactive” throughout. Besides, the activation in assay [3] was 2.45% [at 17.1 µM, percent relative to cAMP agonist control]; in assay [6], 7.28% [at 30.8 µM]. Moreover, the activity change, negative = inhibition in assay [5] is 0.743% [at 30.8 µM].
As to `CC1(C(=O)O)CCC2(C)CCC3(C)C(=CC(=O)C4C5(C)CCC(=O)C(C)(C)C5CCC43C)C2C1` (configuration not stated), the Potency result in assay [1], in assay [2], in assay [3], in assay [4], in assay [5] and in assay [6] was “inactive” each time.
Turning to `Nc1ncnc2c1nc(Br)n2[C@@H]1O[C@@H]2COP(=O)(O)O[C@H]2[C@H]1O`, the Potency in assay [1] was 5.36 µM (active); in assay [2] it was 7.08 µM (active); in assay [3] it was 2.24 µM (active). For the same molecule, the Potency entry in assay [4], in assay [5] and in assay [6] was “inactive” in each case.
Regarding `CCc1nnc(NC(=O)c2cc(-c3ccco3)nc3ccccc23)s1`, in assay [1], the Potency was 21.3 µM (active). Also, the Potency result in assay [2], in assay [3], in assay [4], in assay [5] and in assay [6] was “inactive” in each case.
For `COc1ccccc1NC(=O)COC(=O)c1ccc([N+](=O)[O-])s1`, the Potency in assay [1] was 21.3 µM (active). Also, the Potency result in assay [2], in assay [3], in assay [4], in assay [5] and in assay [6] was “inactive” each time.
As for `Cc1ccc(S(=O)(=O)/N=C2\C=C(Nc3cccc(C(=O)O)c3)C(=O)c3ccccc32)c(C)c1`, the Potency in assay [1] is 26.9 µM (active). Moreover, the Potency result in assay [2], in assay [3], in assay [4], in assay [5] and in assay [6] was “inactive” throughout.
Turning to `COc1ccccc1/C=C/C=C1\Oc2c(ccc(O)c2CN(C)C)C1=O`, the Potency result in assay [1], in assay [4] and in assay [5] was “inactive” each time. Moreover, the Potency in assay [2] is 89.1 µM (active); in assay [3], 112 µM (active); in assay [6], 63.1 µM (active).
Take `Cc1cc(C)c(C)c(S(=O)(=O)Nc2cccc(S(=O)(=O)Nc3ccccc3C(=O)O)c2)c1C`: the Potency in assay [1] was 39.8 µM (active). The Potency entry in assay [2] and in assay [4] was “inactive” each time. In addition, the activation in assay [3] was 4.6% [at 17.1 µM, percent relative to cAMP agonist control]; in assay [6], 0.792% [at 30.8 µM]. In assay [5], the activity change, negative = inhibition is -6.25% [at 30.8 µM].
As to `CCOC(=O)Cn1c(=O)oc2cc(S(=O)(=O)Nc3c(C)cc(C)cc3C)ccc21`, the Potency result in assay [1], in assay [2] and in assay [4] was “inactive” each time. In addition, the activation in assay [3] was 4.43% [at 17.1 µM, percent relative to cAMP agonist control]; in assay [6] it was 25.1% [at 30.8 µM]. Besides, the activity change, negative = inhibition in assay [5] was -16.5% [at 30.8 µM].
With `Cc1ccc2c(c1)C=CC(C#N)N2C(=O)c1ccccc1` (configuration not stated), the Potency result in assay [1], in assay [2], in assay [3], in assay [4], in assay [5] and in assay [6] was “inactive” each time.
For `CC1(C(=O)NS(=O)(=O)c2ccc3ccccc3c2)CCN1C(=O)C1(c2ccc(Cl)cc2)CCC1` (configuration not stated), the Potency in assay [1] was 37.9 µM (active). Moreover, the Potency result in assay [2], in assay [3], in assay [4], in assay [5] and in assay [6] was “inactive” in each case.
`O=C(CC[C@H]1O[C@@H](n2ccc(=O)[nH]c2=O)[C@H](O)[C@@H]1O)NCc1cccc2ccccc12`: the Potency result in assay [1], in assay [2], in assay [3], in assay [4], in assay [5] and in assay [6] was “inactive” in each case.
With `Cc1ccc(OCCC(=O)OCC(=O)NNC(=O)c2ccccc2)cc1`, the Potency entry in assay [1], in assay [2] and in assay [4] was “inactive” throughout. Besides, the activation was 0.0575% [at 17.1 µM, percent relative to cAMP agonist control] in assay [3] and 0.419% [at 30.8 µM] in assay [6]. In assay [5], the activity change, negative = inhibition was -6.38% [at 30.8 µM].
For `COc1cc(O)cc(O)c1C(=O)/C=C/c1ccccc1`, the Potency in assay [1] was 67.5 µM (active). Besides, the Potency result in assay [2], in assay [3], in assay [4], in assay [5] and in assay [6] was “inactive” in each case.
Consider `CCOC(=O)c1c(/N=C/C2=C(O)CC(C)(C)CC2=O)sc(C)c1C`, for which the Potency result in assay [1], in assay [2] and in assay [4] was “inactive” in each case. Moreover, the activation is 5.64% [at 17.1 µM, percent relative to cAMP agonist control] in assay [3] and 1.97% [at 30.8 µM] in assay [6]. Besides, the activity change, negative = inhibition in assay [5] was -9.9% [at 30.8 µM].
Regarding `OC1C2CN3CCN(C2)CC1(Cc1ccccc1)C3` (configuration not stated), the Potency result in assay [1], in assay [2] and in assay [4] was “inactive” in each case. The activation was 3.83% [at 17.1 µM, percent relative to cAMP agonist control] in assay [3] and 28.2% [at 30.8 µM] in assay [6]. In addition, the activity change, negative = inhibition in assay [5] was -12.7% [at 30.8 µM].
`Oc1ccc(NCc2ccccc2OCc2ccccc2)cc1`: the Potency result in assay [1], in assay [2], in assay [3], in assay [4] and in assay [5] was “inactive” in each case. Also, the activation in assay [6] was 20.2% [at 30.8 µM].

Values taken from PubChem BioAssay (NCATS).
